According to PubChem BioAssay (NCATS):
“And” between values parts separate entries of the source, which are not always exact repeats. Identical values can stand only once. Records with an inconclusive call do not appear. Where a call stands in place of a potency, no number is given. The source made the active and inactive calls. Calls follow the shape of the dose curve; as a rule, active = well fitted inhibition curve with a large enough effect; inconclusive = small, poorly fitted or top-dose-only effect; inactive = no such curve, though single readings can be large or run the other way.

assay: Primary qHTS for inhibitors of nuclear receptor binding SET domain protein 2 (NSD2) in an RCH-ACV wild type WT cells (2C) (AID 1645877); details: RCH-ACV (leukaemia line) NSD2 WT (2C) viability, CellTiter-Glo, 72 h; series mostly up to 44.9 µM; also: nearly all actives have a fitted effect of over 70% in size
Source text: Assay Provider: Jonathan D. Licht, MD
University of Florida College of Medicine, Gainesville, FL
Mutations in epigenetic regulators are common in relapsed pediatric acute lymphoblastic leukemia (ALL). Here, we uncovered the mechanism underlying the relapse of ALL driven by an activating mutation of the NSD2 histone methyltransferase (p.E1099K). […] Correction of this mutation restored glucocorticoid sensitivity. The transcriptional response to glucocorticoids was blocked in NSD2 mutant cells due to depressed glucocorticoid receptor (GR) levels and the failure of glucocorticoids to autoactivate GR expression. […] Pre-treatment of NSD2 p.E1099K cell lines and PDX samples with PRC2 inhibitors reversed glucocorticoid resistance in vitro and in vivo.
High-throughput drug screening of isogenic RCH-ACV cell lines was performed at the National Center for Advancing Translational Science (NCATS), National Institutes of Health as previously described (1). Briefly, isogenic RCH-ACV NSD2 p.E1099K mutant (9B) and WT cells (2C) were plated at 500 cells/well in a 1536-well plate with a 72-hour incubation with compounds prior to addition of CellTiter-Glo to assess cell viability. NCATS libraries screened include: NPC, MIPE 5.0, Kinase and NPACT. To determine compound activity in the qHTS assay, the concentration-response data for each sample was plotted and modeled by a four-parameter logistic fit yielding IC50 and efficacy (maximal response) values. The area under the curve (AUC) of the dose-response curve ensures both efficacy (magnitude of cell killing) and potency (concentration that elicits cell killing) are accounted for in the analysis of activity.
1. Tobie D Lee, Olivia W Lee, Kyle R Brimacombe, Lu Chen, Rajarshi Guha, Sabrina Lusvarghi, Bethilehem G Tebase, Carleen Klumpp-Thomas, Robert W Robey, Suresh V Ambudkar, Min Shen, Michael M Gottesman, Matthew D Hall. A High-Throughput Screen of a Library of Therapeutics Identifies Cytotoxic Substrates of P-glycoprotein. Mol Pharmacol. 2019, Nov;96(5):629-640.
Potency is read from the fitted curve at half-maximal effect.

| SMILES | Potency | outcome |
| --- | --- | --- |
| N#C/C(=C\c1ccc(O)c(O)c1)C(=O)NCc1ccccc1 | 9.2 µM (active) and 11.8 µM (active) | – |
| CC(C)(C)c1nnc(NS(=O)(=O)c2ccc(N)cc2)s1 | inactive | – |
| CC1(C)S[C@@H]2[C@H](NC(=O)[C@H](NC(=O)N3CCN(S(C)(=O)=O)C3=O)c3ccccc3)C(=O)N2[C@H]1C(=O)O | inactive | – |
| C/C(=N\O)c1ccc(OCC(=O)N2CCCCC2)cc1 | inactive | – |
| COC(=O)[C@H]1[C@H]2C[C@@H]3c4[nH]c5cc(OC)ccc5c4CCN3C[C@H]2C[C@@H](OC(=O)/C=C/c2cc(OC)c(OC)c(OC)c2)[C@@H]1OC | inactive | – |
| O=C(O)Cc1cccc(-c2cc(CCCCCCc3ccc(O[C@H]4O[C@H](CO)[C@@H](O)[C@H](O)[C@@H]4O)c(-c4cccc(CC(=O)O)c4)c3)ccc2O[C@H]2O[C@H](CO)[C@@H](O)[C@H](O)[C@@H]2O)c1 | – | inactive [at 0.588 µM] |
| O=C(O)[C@H](CC(=O)N1C[C@H]2CCCC[C@H]2C1)Cc1ccccc1 | inactive | – |
| CCCCCCCCCCCC(=O)[O][Sn]([CH2]CCC)([CH2]CCC)[O]C(=O)CCCCCCCCCCC | inactive | – |
| COC(=O)c1nc(Cl)c(Cl)nc1N | 0.0376 µM (active) | – |
| N#C/C(=C\c1ccc(O)c(O)c1)C(=O)NCCCc1ccccc1 | 16.4 µM (active) | – |
| Nc1ccc([N+](=O)[O-])cc1O | 7.7 µM (active) | – |
| Oc1cc(O)cc(/C=C/c2ccc(O)c(O)c2)c1 | 7.31 µM (active) | – |
| CNC(=O)c1c(I)c(NC(=O)CCCCC(=O)Nc2c(I)c(C(=O)O)c(I)c(C(=O)NC)c2I)c(I)c(C(=O)O)c1I | inactive | – |
| CC1(C)[C@@H](O)CC[C@]2(C)[C@H]3C(=O)C=C4[C@@H]5C[C@@](C)(C(=O)O)CC[C@]5(C)CC[C@@]4(C)[C@]3(C)CC[C@@H]12 | inactive | – |
| C#C[C@]1(O)CC[C@H]2[C@@H]3CCc4cc(O)ccc4[C@H]3CC[C@@]21C | 18.8 µM (active) and 10.5 µM (active) | – |
| Nc1ncnc2c1c(I)cn2[C@@H]1C[C@H](N)[C@@H](O)[C@H]1O | 23.1 µM (active) | – |
| CN1CC(=O)N/C1=N/C(=O)Nc1cccc(Cl)c1 | inactive | – |
| CC[C@H]1OC(=O)[C@H](C)[C@@H](O[C@H]2C[C@@](C)(OC)[C@@H](O)[C@H](C)O2)[C@H](C)[C@@H](O[C@@H]2O[C@H](C)C[C@H](N(C)C)[C@H]2O)[C@](C)(O)C[C@@H](C)C(=O)[C@H](C)[C@@H](O)[C@]1(C)O | inactive | – |
| [O-][n+]1ccccc1SSc1cccc[n+]1[O-] | 0.103 µM (active) | – |
| Oc1c(Br)cc(Br)c2cccnc12 | 3.35 µM (active) | – |

| SMILES | Potency | outcome |
| --- | --- | --- |
| c1ccc2sc(SN3CCOCC3)nc2c1 | inactive | – |
| C=CCCCCCCCCC(=O)O | inactive | – |
| Cc1ccc(O)c(-n2nc3ccccc3n2)c1 | inactive | – |
| COC(=O)C1=C(C)NC(C)=C(C(=O)OCC(C)C)C1c1ccccc1[N+](=O)[O-] (stereo not given) | 26.6 µM (active) | – |
| CCCCCCCCCCCCCCCC(=O)OC(C)C | inactive | – |
| Cc1c(N)c(=O)n(-c2ccccc2)n1C | inactive | – |
| O=C(OCc1ccccc1)c1ccccc1 | inactive | – |
| CCOC(=O)N1CCN(/[N+]([O-])=N/Oc2ccc([N+](=O)[O-])cc2[N+](=O)[O-])CC1 | 5.9 µM (active) | – |
| CC(=O)c1ccc(OCC(=O)N2CCCCC2)cc1 | inactive | – |
| COC(=O)C1=C(C)NC(C)=C(C(=O)OCC(C)=O)C1c1ccccc1[N+](=O)[O-] (stereo not given) | 11.9 µM (active) | – |
| N=C(N)N | inactive | – |
| CCCCC1C(=O)N(c2ccccc2)N(c2ccc(O)cc2)C1=O (stereo not given) | 0.531 µM (active) | – |
| CC1(C)S[C@@H]2[C@H](NC(=O)[C@H](N)c3ccc(O)cc3)C(=O)N2[C@H]1C(=O)O | inactive | – |
| COc1cccc2c1C(=O)c1c(O)c3c(c(O)c1C2=O)C[C@@](O)(C(=O)CO)C[C@@H]3O[C@H]1C[C@H](N)[C@H](O[C@@H]2CCCCO2)[C@H](C)O1 | 0.0038 µM (active) | – |
| CC(C(=O)O)c1ccc2c(c1)[nH]c1ccc(Cl)cc12 (stereo not given) | inactive | – |
| CCNc1nc2c(ncn2[C@H]2C[C@H](O)[C@@H](CO)O2)c(=O)[nH]1 | inactive | – |
| CC1(C)[C@@H](O[C@H]2O[C@H](C(=O)O)[C@@H](O)[C@H](O)[C@H]2O[C@@H]2O[C@H](C(=O)O)[C@@H](O)[C@H](O)[C@H]2O)CC[C@]2(C)[C@H]3C(=O)C=C4[C@@H]5C[C@@](C)(C(=O)O)CC[C@]5(C)CC[C@@]4(C)[C@]3(C)CC[C@@H]12 | inactive | – |
| Cc1[nH]cnc1CN1CCc2c(c3ccccc3n2C)C1=O | inactive | – |
| O=C(/C=C/c1ccc(O)cc1)c1ccc(O)cc1O | 5.25 µM (active) | – |
| O=C(O)/C=C\C(=O)O | inactive | – |
